IL-1B inflam inh: blocks inflammasome-driven IL-1 beta release; activity change, % at 57.5 µM; 360,000 compounds, 4.7% hits; AID 743279; THP-1 LPS/ATP IL-1B secretion, AlphaLISA, 16 h; stronger effect = lower value; in the data active = activity change below about -50%; inconclusive = mostly about -30% to -49%; also: % is scaled to controls: 0 for no effect and ±100 for the full control effect
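Secreted IL-1B measured by AlphaLISA bead assay after 16 h compound exposure of THP-1 cells; compounds (final up to 57.5 uM) added 1 h before LPS (250 ng/mL) and ATP (1.25 mM) stimulation; lower signal means less secretion.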
TDP1 inh: inhibitors of human tyrosyl-DNA phosphodiesterase TDP1 | recombinant TDP1, AlphaScreen DNA substrate cleavage | 350,000 compounds, 0.28% hits | Potency, µM (series often up to 130 µM), for inactives: at the top dose activity change, negative = inhibition, hits mostly inhibitors; also: potency is read from the fitted curve at half-maximal effect; % is scaled to controls: 0 for no effect and ±100 for the full control effect; nearly all actives have a fitted effect of over 40% in size
Target sequence (Q9NUW8 whole entry, looked up): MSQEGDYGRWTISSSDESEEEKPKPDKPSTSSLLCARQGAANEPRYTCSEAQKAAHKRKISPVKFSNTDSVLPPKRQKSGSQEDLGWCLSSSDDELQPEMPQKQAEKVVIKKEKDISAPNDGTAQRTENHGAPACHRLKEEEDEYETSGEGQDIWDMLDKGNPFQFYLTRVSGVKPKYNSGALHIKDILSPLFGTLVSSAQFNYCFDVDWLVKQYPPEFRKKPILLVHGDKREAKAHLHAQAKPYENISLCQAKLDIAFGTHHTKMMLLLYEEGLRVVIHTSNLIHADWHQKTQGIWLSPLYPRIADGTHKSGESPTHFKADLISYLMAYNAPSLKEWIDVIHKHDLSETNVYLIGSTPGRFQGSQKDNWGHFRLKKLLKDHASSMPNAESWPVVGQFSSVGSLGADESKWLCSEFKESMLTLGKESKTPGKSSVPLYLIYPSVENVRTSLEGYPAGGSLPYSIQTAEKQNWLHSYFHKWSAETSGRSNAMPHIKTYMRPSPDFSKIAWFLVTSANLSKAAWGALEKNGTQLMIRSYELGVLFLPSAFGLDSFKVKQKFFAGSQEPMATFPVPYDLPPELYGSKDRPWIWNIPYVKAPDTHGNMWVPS
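E. coli-derived human Tdp1, 1 nM final. Cpd preinc 15 min RT; substrate 15 nM final, 5 min RT; AS bead mix 10 ug/ml final, 10 min RT. Signal loss = tyrosine-FITC cleavage. No-enzyme wells = max signal.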
TDP1 cell noCPT: qHTS for Inhibitors of human tyrosyl-DNA phosphodiesterase 1 (TDP1): qHTS in cells in absence of CPT; Potency, µM (top dose mostly 46.2 µM), for inactives: at the highest dose activity change, negative = growth inhibition, usual class: inhibitors; 420,000 compounds, 15% hits; AID 686978, 2013; DT40 Tdp1-/- hTDP1 cells, no CPT, ATP luminescence, 48 h; also: potency is read from the fitted curve at half-maximal effect; % is scaled to controls: 0 for no effect and ±100 for the full control effect; nearly all actives have a fitted effect of over 55% in size
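Stably hTDP1-transfected Tdp1-null chicken DT40 cells were treated with library compounds minus camptothecin and grown for at least 48 hr at 37 °C, after which cellular ATP was quantified by luminescence.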
TDP1 cell CPT: DT40-hTDP1 cell growth loss with CPT. chicken DT40 Tdp1-/-;hTDP1 cells + 20 nM CPT, ATP luminescence, 48 h. Potency, µM (top dose mostly 46.2 µM), without a hit: at the highest dose activity change, negative = growth inhibition, hits mostly inhibitors. 420,000 compounds, 12% hits; also: potency is read from the fitted curve at half-maximal effect; % is scaled to controls: 0 for no effect and ±100 for the full control effect; nearly all actives have a fitted effect of over 55% in size
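Cell growth measured by CellTiter-Glo luminescence after a minimum 48 h, 37 C compound exposure with 20 nM CPT in Tdp1-knockout DT40 cells stably expressing hTDP1, seeded 400/well; qHTS titration format.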
TGFb inhibitor: blocks TGF-b signaling. HepG2 CAGA-GFP TGF-b/SMAD3 reporter, GFP fluorescence, 18 h; TGF-beta stimulated, 500 pg/mL final. Potency, µM (top dose mostly 46.1 µM), for the others: top-dose activity, negative = inhibition, hits mostly inhibitors. 410,000 compounds, 1.2% hits; also: potency is read from the fitted curve at half-maximal effect; % is scaled to controls: 0 for no effect and ±100 for the full control effect; nearly all actives have a fitted effect of over 65% in size
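Using HEPG2 CAGA-GFP reporter cells at 1000 cells/well, we pinned test compounds, stimulated with recombinant TGF-beta (500 pg/mL final) and measured total well GFP after 18 h.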
HepG2 viability: kills HepG2 cells in TGF-b inhibitor counter-screen. HepG2 CAGA-GFP viability, ATP luminescence, 18 h. Potency, µM (highest dose often 46.1 µM), for the others: at the highest dose activity change, negative = cytotoxicity, hits mostly cytotoxic. 410,000 compounds, 0.76% hits; also: potency is read from the fitted curve at half-maximal effect
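HepG2 CAGA-GFP cells (1000/well, DMEM with 1% FBS) received compound, then TGF-beta at 500 pg/mL final, and were incubated 18 hours at 37 degrees C. Viability was read by CellTiter-Glo luminescence. Media-only wells were set as complete cell-killing and DMSO as no toxicity.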
Active calls of the source: *; ? = inconclusive; . = not tested or not shown; [ ] = dose if it differs, or a comment. A selection: hits, their analogues and other compounds. The true share with any hit is near 19%. Unless noted, calls follow the shape of the dose curve; as a rule, active = well fitted curve in the direction sought with a large enough effect; inconclusive = small, poorly fitted or top-dose-only effect, or another doubt; inactive = no such curve, though single readings can be large; an effect the other way counts as inactive or inconclusive.

SMILES	IL-1B inflam inh	TDP1 inh	TDP1 cell noCPT	TDP1 cell CPT	TGFb inhibitor	HepG2 viability
Cc1nc(N)sc1-c1csc(Nc2cccc(O)c2)n1	-25	11%	?	?	13%	-17%
CCCCNc1ncnc2c1cnn2-c1ccccc1	-13	6%	2.6µM*	2.3µM*	-33%	-2%
CCOc1ccc(Nc2nc(NCC3CCCO3)c3ccccc3n2)cc1 (stereo unspecified)	-98*	7%	2.9µM*	26µM*	11µM*	-51%
COc1ccc(C=CC(=O)c2ccc(OC)c(OC)c2)cc1O	-65*	.	18µM*	15µM*	?	-26%
COc1ccc(NC(=O)CCCC(=O)NCCc2ccc(OC)c(OC)c2)cc1	-15	4%	15%	?	-3%	-37%
Cc1ccc(S(=O)(=O)NCCc2nnc3ccc(SCC(=O)Nc4ccc(F)cc4F)nn23)cc1	.	3%	5%	-22%	19%	-10%
Cc1ccc(C(=O)Nc2ccc3c(c2)OCO3)cc1S(=O)(=O)N1CCCC1	-3	2%	7.3µM*	?	-5%	-1%
Brc1ccc(C=C2C=c3ccccc3=C2)cc1	.	.	-24%	14%	-24%	-33%
O=C(CNc1cccc2ccccc12)N/N=C/c1cccc(Oc2ccccc2)c1	-7	7%	26µM*	?	?	-91%
Cc1ccc(C(c2sc3nc(-c4ccco4)nn3c2O)N2CCOCC2)cc1 (stereo unspecified)	.	0%	-2%	0%	-15%	-8%
COc1ccc(CNC(=O)C2CCCN(S(=O)(=O)c3ccc4c(c3)CCCN4C(C)=O)C2)cc1 (stereo unspecified)	4	3%	10µM*	15µM*	-14%	-21%
COc1cc(C)c2sc3ccccc3c(=O)c2c1NCCN(C)C	.	.	5.8µM*	6.5µM*	?	-125%
CCCCc1ccc(NS(=O)(=O)c2cc3c4c(c2)CC(=O)N4CCC3)cc1	.	0%	12µM*	15µM*	?	-60%
CCOc1ccc(-c2nc(S(=O)(=O)c3ccccc3)c(N3CCC(C(N)=O)CC3)o2)cc1	6	7%	19%	13%	-2%	-3%
CCOC(=O)C1(C)CCCCCN1C(=O)/C=C/c1ccccc1 (stereo unspecified)	21	.	16µM*	16µM*	17%	1µM*
COc1ccc(NC(=O)NCCn2nnc3cc(S(=O)(=O)N(C)C)ccc32)cc1	.	4%	22%	10%	-31%	2%
Cc1cccc(-c2cccc(NC(=O)C3CCCN(C(=O)c4ocnc4C)C3)c2)c1 (stereo unspecified)	0	6%[56.1 µM]	21µM*	23µM*	-1%	2%
O=C(Nc1nnc(S(=O)(=O)N2CCc3ccccc32)s1)c1cccc(Cl)c1	.	1%	21µM*	21µM*	7.9µM*	-46%
Cc1c(C(=O)Nc2cc(F)cc(F)c2)cnn1-c1ccccc1	-18	.	12µM*	13µM*	-10%	-25%
COc1ccc(C(=O)C[n+]2cccc3cccc(O)c32)cc1	.	.	-9%	2%	22%	10%
C=CCOc1nc2c(c(=O)n(C)c(=O)n2C)n1Cc1c(Cl)cccc1Cl	-23	0%	21µM*	?	-3%	-16%
CCCn1c(-c2ccc(F)cc2)nc2c(N3CCN(Cc4nc(OC)cc(OC)n4)CC3)nc(C)nc21	.	16%	.	.	.	.
CC(NC(=O)CCCc1nnc2n(C)c(=O)c3sccc3n12)c1ccccc1 (stereo unspecified)	-21	2%	-7%	-7%	9%	-5%
O=[N+]([O-])c1cc2c(cc1[N+](=O)[O-])OCCOCCOCCOCCO2	-86*	2%	-2%	-22%	4%	14%

Screening results deposited in PubChem BioAssay by National Center for Advancing Translational Sciences (NCATS).
